# Shown are actives, neighbours in structure and some others; about 0.039% of the full set was active somewhere.
# MBNL1-CUG inh: MBNL1-poly(CUG) RNA binding inhibition; TR-FRET MBNL1-His/biotin-(CUG)12 binding, 665/545 ratio; Q9NR56; 0.036% of 280,000 active; Potency, µM (top dose mostly 57.5 µM), hits mostly inhibitors; AID 2675; active = well fitted inhibition curve with a large enough effect in the signal ratio, with a control signal flat, not every such curve was filed as active; inconclusive = small, poorly fitted or top-dose-only effect, or effect the other way, or a change in a side signal; inactive = no such curve, though single readings can be large or run the other way; the % refers to the signal ratio
# Target sequence (Q9NR56 whole entry, looked up): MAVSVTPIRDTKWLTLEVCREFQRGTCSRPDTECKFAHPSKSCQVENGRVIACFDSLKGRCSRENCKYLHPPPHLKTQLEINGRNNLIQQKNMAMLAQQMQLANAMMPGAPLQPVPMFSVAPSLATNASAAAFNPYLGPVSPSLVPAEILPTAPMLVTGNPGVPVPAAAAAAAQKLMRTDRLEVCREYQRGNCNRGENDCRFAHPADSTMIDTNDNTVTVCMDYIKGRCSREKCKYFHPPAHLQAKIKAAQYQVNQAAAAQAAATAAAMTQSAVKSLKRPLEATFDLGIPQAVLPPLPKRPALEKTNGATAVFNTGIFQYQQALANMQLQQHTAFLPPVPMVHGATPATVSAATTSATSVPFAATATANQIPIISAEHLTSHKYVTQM
#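 Ratiometric TR-FRET (665 over 545 nm, excitation 340 nm) tracks disruption of MBNL1-His/biotin-(CUG)12 complex after 60 min at room temperature, with compounds at 92 nM to 58 uM final.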
# CBFb RUNX1 block: CBF-beta/RUNX1 interaction disruption; Q01196+Q13951; AlphaScreen CBFb-His/RUNX1-biotin binding, biochemical; Potency, µM (titrated, usually from 59.8 µM), most hits filed as inhibitors; 230,000 tested, under 10 active; AID 1477; active = well fitted curve in the direction sought with a large enough effect; inconclusive = small, poorly fitted or top-dose-only effect, or effect the other way, or another doubt; inactive = no such curve, though single readings can be large or run the other way
#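 His-tagged CBF-beta and biotinylated RUNX1 (30 nM each) were premixed 20 min at room temperature, exposed to compound for 15 min, then given nickel-chelate and streptavidin AlphaScreen beads (50 ng each). After 90 min, AlphaScreen signal was read.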
# LMNA splice mod: changes lamin A minigene splicing in HeLa cells; HeLa LMNA splicing GFP/RFP minigene ratio, 48 h; Potency, µM (doses to about 46.1 µM), most hits filed as inhibitors; 0.01% of 200,000 active; active = well fitted inhibition curve with a large enough effect in the signal ratio, with a control signal flat, not every such curve was filed as active; inconclusive = small, poorly fitted or top-dose-only effect, or effect the other way, or a change in a side signal; the % refers to the signal ratio
#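 S3 HeLa cells stably expressing lamin A-EGFP splicing minigene plus DsRed2, 600 cells/well, 48 h compound exposure at 37C. Laser-scanning cytometry; analysed as GFP (500-530 nm)/RFP (575-640 nm) total intensity ratio; 0.5% DMSO vehicle.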
# A number is an active result; – = inactive; ? = inconclusive; · = not tested or not shown; [ ] = dose if it differs, or a comment.
SMILES,MBNL1-CUG inh,CBFb RUNX1 block,LMNA splice mod
COc1ccc(C2=Nn3c(nnc3-c3ccccc3C)SC2)cc1,·,–,·
COC(=O)C/C=C\[C@@H](C)[C@@H](/C=N\O[C@@H](C)c1cn([C@H]2COC[C@H]2O)nn1)OC,·,–[13.1 µM],·
CN(C)c1ccc(/C=C/c2ccc3ccccc3n2)cc1,–,?,·
Cc1cccc(CN2CC34CCC(CC3S2(=O)=O)O4)c1 (stereo not drawn),·,–,·
CC(C)CCCC(C)CCCC(C)CCCC(C)C(=O)O (stereo not drawn),·,–,·
C=CCNC(=O)Nc1ccc2nc(C)sc2c1,32µM,–,·
Cc1ccc2c(c1)c(CC(NC(=O)c1ccccc1Oc1ccccc1)C(=O)O)cn2C(=O)OCc1ccccc1 (stereo not drawn),·,–,·
CCC1(c2ccc(O)cc2)NC(=O)N(C)C1=O (stereo not drawn),·,–,·
O=C(Cc1ccc(F)cc1)NC1CC(=O)N(c2ccccc2)C1 (stereo not drawn),·,·,–
OC1(c2ccc(Cl)cc2)CCN(Cc2cn[nH]c2-c2ccc(F)cc2)CC1,·,–,·
Cc1cc(C)c2nc(NNC(=O)c3ccc(S(=O)(=O)N4CC(C)CC(C)C4)cc3)sc2c1 (stereo not drawn),–,–[2.36 µM],?
CCCCNC(=O)C(CC)Sc1nnc(-c2cccc(F)c2)c(-c2cccc(F)c2)n1 (stereo not drawn),·,·,–
COc1ccc(OC2C=CC(C#Cc3ccc(F)cc3F)OC2CO)cc1 (stereo not drawn),·,–[13.1 µM],·
CC(=O)OC1CC(C)OC(C)O1 (stereo not drawn),·,–,·
CC(=O)c1ccc(NC(=O)Nc2ccncc2)cc1,–,–,·
Cc1cc(I)ccc1Nc1c(C(=O)NOCC2CC2)cc(F)c(F)c1F,·,–,·
CCOC(=O)N1CCN(c2ccc(Cl)cc2)CC1,–,–,–
COc1ccccc1NC(=O)Nc1ccnn1C1CCN(C(=O)c2ccccn2)CC1,–,·,·
O=Nc1c(O)[nH]c2c(Cl)c(Cl)ccc12,·,–,·
CC(=O)Nc1ccc(S(=O)(=O)NC2=C(N3CCN(c4ccc(F)cc4)CC3)C(=O)c3ccccc3C2=O)cc1,?,?,11µM
CCN(CC)S(=O)(=O)c1ccc2c(c1)N(CC(=O)NCCCN1CCN(c3cc(C)ccc3C)CC1)C(=O)CO2,·,·,–
Cc1ccccc1-c1nc(N(C)C)c2ccccc2n1,·,·,–
CCCC(=O)Nc1cc(C(=O)NCc2ccccc2)ccc1S(=O)(=O)c1ccc(Cl)cc1,·,·,–
c1ccc2[nH]c(NCCCc3cnc[nH]3)nc2c1,·,–,·
COc1ccccc1NC(=O)Cc1cccs1,–,–,–
SMILES,MBNL1-CUG inh,CBFb RUNX1 block,LMNA splice mod
CCCn1c2ccccc2c2cnn(CC(=O)NCc3cc(OC)ccc3OC)c(=O)c21,·,·,–
Cc1ccc(Cl)cc1NC(=O)c1ccc2nc(CCc3ccccc3)oc2c1,·,·,–
Cc1nn(-c2ccccc2)c2nc(C3CC3)cc(C(=O)Nc3ccc(F)cc3)c12,·,·,–
CCOC(=O)CCCCC(=O)c1[nH]c(=O)[nH]c1CSc1nc2ccccc2[nH]1,?,–,–
Cc1noc(C)c1-c1ccc2ncnc(NCc3cccc(Cl)c3)c2c1,·,–,·
COc1ccc(-n2ncc(C(=O)NCc3ccccc3)c2C2CCN(C(=O)OC(C)(C)C)CC2)cc1,·,·,–
CC(C)C[C@@H](C=O)NC(=O)[C@H](CC(C)C)NC(=O)[C@H](CC(C)C)NC(=O)OCc1ccccc1,·,–,·
Cc1cccc2c3c(ccc12)C1=C(C(=O)C3=O)[C@@H](C)CO1,·,–,·
CC(C)C[C@H](NC(=O)CN(C)C(=O)[C@H](Cc1ccccc1)NC(=O)[C@H](Cc1ccccc1)NC(=O)[C@H](CCC(N)=O)NC(=O)[C@H](CCC(N)=O)NC(=O)[C@@H]1CCCN1C(=O)[C@H](CCCCN)NC(=O)[C@@H]1CCCN1C(=O)[C@@H](N)CCCN=C(N)N)C(=O)N[C@@H](CCS(C)(=O)=O)C(N)=O,·,–,·
O=S(=O)(Nc1cccc2cccnc12)c1ccccc1O,·,–,·
Cc1ccc(NC(=O)Nc2cccnc2)cc1Cl,–,·,·
O=C1C=C[C@@H](O)[C@H]2[C@@H]3C(=O)N(Cc4ccccc4)C(=O)[C@@H]3CC[C@H]12,·,–[13.1 µM],·
COc1cccc(NC(=O)CSc2ncc(S(=O)(=O)c3ccccc3)c(=O)[nH]2)c1,–,–,·
CCOC(=O)N1CCN(c2ccc(O)cc2)CC1,–,–,13µM
CCOCCn1cnc2sc(C(=O)Nc3ccccc3C(=O)OC)c(C)c2c1=O,·,·,–
NC(=S)NNC(N)=S,·,–,·
Cc1[nH]c(=O)[nH]c1C(=O)CCCCC(=O)OCC(=O)Nc1ccccn1,0.045µM,·,–
Cn1nnc2c(N3CCN(c4cccc(Cl)c4)CC3)ncnc21,·,·,–
Cc1cccc2sc(N)nc12,·,–,·
Cc1ccc(S(=O)(=O)NC(=O)O[C@@H]2C(=O)c3cc(Br)ccc3O[C@H]2c2ccc3c(c2)OCO3)cc1,·,–,·
O=c1c(-c2ccc(O)cc2)coc2cc(O[C@@H]3O[C@H](CO)[C@H](O)[C@H](O)[C@H]3O)ccc12,·,–,·
O=C(/C=C/c1ccc(O)c(O)c1)c1ccc(O[C@@H]2O[C@H](CO)[C@@H](O)[C@H](O)[C@H]2O)c(O)c1O,·,–,·
Oc1ccc(/C=C/c2ccc3ccccc3n2)cc1,–,–,13µM
O=C(O)c1ccc(-c2c3nc(c(-c4ccc(C(=O)O)cc4)c4ccc([n-]4)c(-c4ccc(C(=O)O)cc4)c4nc(c(-c5ccc(C(=O)O)cc5)c5ccc2[n-]5)C=C4)C=C3)cc1.[Mn+3],·,–,·
COc1cccc(CNC(=O)c2cnc(N3CCCCC3)c3ccccc23)c1,·,·,–
SMILES,MBNL1-CUG inh,CBFb RUNX1 block,LMNA splice mod
Cc1cccc2sc(NNC(=O)c3ccc(S(=O)(=O)N4CC(C)CC(C)C4)cc3)nc12 (stereo not drawn),–,–[2.36 µM],18µM
CN(C)c1ccc(-c2nc(N(C)C)c3ccccc3n2)cc1,·,·,13µM
COc1ccc(C2/C=C\CN(C(=O)c3ccc(C)cc3)C(C)C(=O)N2Cc2ccc(F)cc2)cc1 (stereo not drawn),·,–,·
CCOC(=O)CCN1C(=O)[C@H]2[C@H]3[C@H](O)[C@H](O)C/C(=N/NC(=O)OCC)[C@@H]3CC[C@@H]2C1=O,·,–[13.1 µM],·
CCOC(=O)N1CCN(/[N+]([O-])=N/Oc2ccc([N+](=O)[O-])cc2[N+](=O)[O-])C(C)C1 (stereo not drawn),·,–,·
CC[C@H](C)[C@H](NC(=O)[C@H](Cc1ccccc1)NC(=O)[C@H](C)NC(=O)[C@H](CC(=O)O)NC(=O)[C@H](CCCCN)NC(=O)[C@H](CO)NC(=O)[C@@H]1CCCN1C(=O)[C@@H]1CCC(=O)N1)C(=O)NCC(=O)N[C@@H](CC(C)C)C(=O)N[C@@H](CCSC)C(N)=O,·,–,·
COc1ccc(Cl)cc1NC(=O)Cn1ccn(Cc2ccc(C)cc2)c(=O)c1=O,·,·,–
CCCCCCC(=O)O,·,–,·
COc1cc(/C=C/c2ccccc2)oc(=O)c1,·,–,·
CCN1C(C)=C(C(=O)OC)C(c2ccccc2)N2C(=O)[C@@]3(C(=O)OC)O[C@@]12C1C(=O)CCCC13 (stereo partly drawn),·,–[13.1 µM],·
COC(=O)N1C2CC(=O)O[C@@H]3c4cc5c(cc4[C@]1(C)[C@@]3(Br)c1ccccc12)OCO5,·,–[13.1 µM],?
